# Results filed as inconclusive are left out. The source made the active and inactive calls. Rule for the calls: active = hit-call score of the fitted dose curve at least 0.9, where 1 is the maximum; inconclusive = response in the unintended direction; inactive = score below 0.9.
# What was measured:
# [1] = ATG_XTT_Cytotoxicity: Cytotoxicity Assessment in the Attagene TRANS-FACTORIAL HepG2 Assay (AID 2283584);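 for AC50: XTT signal for cell number as viability in transfected HepG2 cells; cells exposed to compound for 24 h before reading; active means loss of viability signal versus DMSO baseline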
# Procedure, shortened: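 HepG2 cells transiently transfected with GAL4-UAS multiple reporter units, dosed 24 h; cytotoxicity read by XTT as loss of signal versus DMSO baseline.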
# [2] = TOX21_p53_BLA_p2_viability: Viability Assessment in the Tox21 HCT-116 p53 Agonism Beta-lactamase Assay, Phase 2 (AID 2283591);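 note: compound exposure lasted 16 h at 37 °C; actives lower the ATP signal meaning cytotoxicity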
# Procedure, shortened: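 HCT-116 p53-bla cells (4000/well) rested 5 h at 37C, then received compounds in DMSO (217-fold dilution) for 16 h at 37C, 5% CO2. After the CCF4 read, CellTiter-Glo was added; ATP luminescence was read after 30 min at room temperature.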
# [3] = biological target: Cellular tumor antigen p53 (Homo sapiens) (UniProt P04637); assay: TOX21_p53_BLA_p2_ratio: Tox21 HCT-116 p53 Agonism Beta-lactamase Assay, Ratio, Phase 2 (AID 2283592)
# Chain of Cellular tumor antigen p53 (Homo sapiens) (P04637 whole entry, looked up): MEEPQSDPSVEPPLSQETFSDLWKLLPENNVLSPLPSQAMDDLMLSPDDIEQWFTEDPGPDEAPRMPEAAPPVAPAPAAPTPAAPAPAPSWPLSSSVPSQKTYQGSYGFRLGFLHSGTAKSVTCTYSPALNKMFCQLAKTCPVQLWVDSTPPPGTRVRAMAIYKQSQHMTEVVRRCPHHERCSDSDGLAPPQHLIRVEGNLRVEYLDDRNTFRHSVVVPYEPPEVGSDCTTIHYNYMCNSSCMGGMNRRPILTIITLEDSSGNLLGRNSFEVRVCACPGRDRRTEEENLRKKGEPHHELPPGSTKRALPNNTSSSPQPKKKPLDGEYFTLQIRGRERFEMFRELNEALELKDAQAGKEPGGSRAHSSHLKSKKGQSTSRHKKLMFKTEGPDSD
# Procedure, shortened: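 HCT-116 cells with p53-responsive beta-lactamase reporter, 4000 cells/well, preincubated 5 h, then compound in DMSO (217-fold dilution) for 16 h at 37C. CCF4-AM substrate 2 h at room temperature; 460/530 nm emission ratio fitted upward versus DMSO.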
# [4] = biological target: Cellular tumor antigen p53 (Homo sapiens) (UniProt P04637); assay: TOX21_p53_BLA_p3_ratio: Tox21 HCT-116 p53 Agonism Beta-lactamase Assay, Ratio, Phase 3 (AID 2283596)
# Procedure, shortened: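 HCT116 p53-bla cells (4000/well) given compound in DMSO (217-fold dilution) after 5 h, incubated 16 h at 37C. CCF4-AM substrate 2 h at room temperature; 460/530 nm emission ratio, gain fitted against DMSO.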
# [5] = TOX21_p53_BLA_p4_viability: Viability Assessment in the Tox21 HCT-116 p53 Agonism Beta-lactamase Assay, Phase 4 (AID 2283597);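 note: hits lower the luminescence signal meaning cytotoxicity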
# Procedure, shortened: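 HCT-116 p53-bla cells, 4000/well, dosed after 5 h attachment and incubated 16 h at 37 °C, 5% CO2. Viability from CellTiter-Glo ATP luminescence after 30 min at room temperature, taken after the beta-lactamase read; loss of signal indicates cytotoxicity.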
# [6] = biological target: Cellular tumor antigen p53 (Homo sapiens) (UniProt P04637); assay: TOX21_p53_BLA_p5_ratio: Tox21 HCT-116 p53 Agonism Beta-lactamase Assay, Ratio, Phase 5 (AID 2283599)
# Procedure, shortened: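 HCT-116 cells carrying a p53-inducible beta-lactamase reporter were seeded at 4000 cells/well and dosed after 5 h with compound in DMSO (217-fold dilution). After 16 h at 37C, CCF4-AM substrate was added for 2 h, and the 460/530 nm emission ratio was scored as gain-of-signal versus DMSO.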
# [7] = TOX21_p53_BLA_p5_viability: Viability Assessment in the Tox21 HCT-116 p53 Agonism Beta-lactamase Assay, Phase 5 (AID 2283600)
# Procedure, shortened: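 HCT-116 p53 beta-lactamase reporter cells, 4000/well, were exposed to compound (pin transfer, 217-fold dilution) for 16 hours at 37C. Cellular ATP was read by CellTiter-Glo luminescence after 30 min at room temperature.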
# [8] = TOX21_p53_BLA_p3_viability: Viability Assessment in the Tox21 HCT-116 p53 Agonism Beta-lactamase Assay, Phase 3 (AID 2283593);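 note: cells exposed to compound for 16 h before reading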
# Procedure, shortened: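 HCT-116 cells (4000/well) rested 5 h at 37C, then got DMSO compounds by pin tool (217-fold dilution) for 16 h at 37C, 5% CO2. After the bla read, CellTiter-Glo was added and luminescence read at 30 min, room temperature.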
structure (smiles),measurement,setting,value
O=Cc1ccc(CO)o1,outcome,[1],inactive
same,outcome,[2],inactive
same,outcome,[3],inactive
same,outcome,[4],inactive
same,outcome,[5],inactive
same,outcome,[6],inactive
same,outcome,[7],inactive
O=C(Cl)c1cc(C(=O)Cl)cc(C(=O)Cl)c1,outcome,[1],inactive
same,outcome,[2],inactive
same,outcome,[3],inactive
same,outcome,[4],inactive
same,outcome,[5],inactive
same,outcome,[6],inactive
same,outcome,[7],inactive
O=C(Oc1ccccc1)c1ccc2ccccc2c1O,outcome,[1],inactive
same,outcome,[2],inactive
same,outcome,[3],inactive
same,outcome,[8],inactive
same,outcome,[4],inactive
same,outcome,[5],inactive
same,outcome,[7],inactive
C=C[C@](C)(O)CC[C@@H]1[C@@]2(C)CCCC(C)(C)[C@@H]2CC[C@@]1(C)O,AC50,[1],119 µM (active)
same,AC50,[2],47.1 µM (active)
same,AC50,[3],86 µM (active)
same,AC50,[8],64.6 µM (active)
same,AC50,[4],85.2 µM (active)
same,AC50,[5],15.8 µM (active)
same,AC50,[7],67.5 µM (active)
O=S(=O)(O)CC(O)CCl (stereo not given),outcome,[1],inactive
same,outcome,[2],inactive
same,outcome,[3],inactive
same,outcome,[8],inactive
same,outcome,[4],inactive
same,outcome,[6],inactive
CC(=O)NS(=O)(=O)c1ccc(N)cc1,outcome,[1],inactive
same,outcome,[2],inactive
same,outcome,[3],inactive
same,outcome,[8],inactive
same,outcome,[4],inactive
same,outcome,[5],inactive
same,outcome,[7],inactive
CC/C=C\CCOC(=O)CCCCC,outcome,[1],inactive
same,outcome,[2],inactive
same,outcome,[3],inactive
same,outcome,[8],inactive
same,outcome,[4],inactive
same,outcome,[6],inactive
CC(=O)Oc1ccc(C)cc1,outcome,[1],inactive
same,outcome,[2],inactive
same,outcome,[3],inactive
same,outcome,[8],inactive
same,outcome,[4],inactive
same,outcome,[7],inactive
O=C1CCCN1CCO,outcome,[1],inactive
same,outcome,[2],inactive
same,outcome,[3],inactive
same,outcome,[4],inactive
same,outcome,[5],inactive
same,outcome,[6],inactive
same,outcome,[7],inactive
Cc1oncc1C(=O)Nc1ccc(C(F)(F)F)cc1,outcome,[1],inactive
same,outcome,[2],inactive
same,outcome,[3],inactive
same,outcome,[8],inactive
same,outcome,[4],inactive
same,outcome,[5],inactive
same,outcome,[7],inactive
O=S(=O)(O)c1ccccc1C=Cc1ccc(-c2ccc(C=Cc3ccccc3S(=O)(=O)O)cc2)cc1,outcome,[1],inactive
same,outcome,[2],inactive
same,outcome,[3],inactive
same,outcome,[8],inactive
same,outcome,[4],inactive
same,AC50,[6],11.4 µM (active)
same,outcome,[7],inactive
O=c1cc[nH]c(=S)[nH]1,outcome,[1],inactive
same,outcome,[2],inactive
same,outcome,[3],inactive
same,outcome,[8],inactive
same,outcome,[4],inactive
same,outcome,[5],inactive
same,outcome,[7],inactive
O=C1CCCCCN1SSN1CCCCCC1=O,outcome,[1],inactive
same,outcome,[2],inactive
same,AC50,[3],86.6 µM (active)
same,outcome,[8],inactive
same,outcome,[4],inactive
same,outcome,[5],inactive
same,outcome,[7],inactive
NC(CO)(CO)CO,outcome,[1],inactive
same,outcome,[2],inactive
same,outcome,[3],inactive
same,outcome,[4],inactive
same,outcome,[5],inactive
same,outcome,[7],inactive
COc1cc(C)ccc1C(C)C,outcome,[1],inactive
same,outcome,[2],inactive
same,outcome,[3],inactive
same,outcome,[8],inactive
same,outcome,[4],inactive
same,outcome,[6],inactive
same,outcome,[7],inactive
CCCCCCCC/C=C\CCCCCCCC(=O)O,outcome,[1],inactive
same,outcome,[2],inactive
same,outcome,[3],inactive
same,outcome,[8],inactive
same,outcome,[4],inactive
same,outcome,[5],inactive
same,outcome,[7],inactive
CCCC(=O)OCc1ccccc1,outcome,[1],inactive
same,outcome,[2],inactive
same,outcome,[3],inactive
same,outcome,[8],inactive
same,outcome,[4],inactive
same,outcome,[7],inactive
CC(C)CC(O)Cc1ccccc1 (stereo not given),outcome,[1],inactive
same,outcome,[2],inactive
same,outcome,[3],inactive
same,outcome,[4],inactive
same,outcome,[5],inactive
CC(C)(c1cc(Br)c(OCCO)c(Br)c1)c1cc(Br)c(OCCO)c(Br)c1,AC50,[1],23.3 µM (active)
same,AC50,[2],37.3 µM (active)
same,AC50,[3],10.8 µM (active)
same,AC50,[8],55 µM (active)
same,AC50,[4],19.9 µM (active)
same,AC50,[5],53.1 µM (active)
same,AC50,[7],60.1 µM (active)
NC(=O)c1ccccc1O,outcome,[1],inactive
same,outcome,[2],inactive
same,outcome,[3],inactive
same,outcome,[8],inactive
same,outcome,[4],inactive
same,outcome,[6],inactive
same,outcome,[7],inactive
CN(C)c1ccc(N=Nc2ccccc2C(=O)O)cc1,outcome,[1],inactive
same,AC50,[2],75.8 µM (active)
same,outcome,[3],inactive
same,AC50,[8],75 µM (active)
same,AC50,[5],68 µM (active)
same,outcome,[6],inactive
same,AC50,[7],75.8 µM (active)
CCCCCCCCCCOS(=O)(=O)O,outcome,[1],inactive
same,outcome,[2],inactive
same,outcome,[3],inactive
same,outcome,[8],inactive
same,outcome,[5],inactive
same,outcome,[6],inactive
C=CC(C)(C)C,outcome,[1],inactive
same,outcome,[2],inactive
same,outcome,[3],inactive
same,outcome,[8],inactive
same,outcome,[4],inactive
same,outcome,[6],inactive
same,outcome,[7],inactive
O=C(OCC1CCC2OC2C1)C1CCC2OC2C1 (stereo not given),outcome,[1],inactive
same,outcome,[2],inactive
same,outcome,[3],inactive
same,outcome,[4],inactive
same,outcome,[5],inactive
same,outcome,[7],inactive
CCCOCCOCCOCCO,outcome,[1],inactive
same,outcome,[2],inactive
same,outcome,[3],inactive
same,outcome,[4],inactive
same,outcome,[5],inactive
same,outcome,[6],inactive
same,outcome,[7],inactive
CC(C)(C)C(=O)C=Cc1ccc(Cl)cc1,outcome,[1],inactive
same,outcome,[3],inactive
same,outcome,[8],inactive
same,outcome,[4],inactive
same,outcome,[5],inactive
same,outcome,[6],inactive
CC(C)COC(=O)C=Cc1ccccc1,outcome,[1],inactive
same,outcome,[2],inactive
same,outcome,[3],inactive
same,outcome,[4],inactive
same,outcome,[6],inactive
same,outcome,[7],inactive
FC(F)(F)C(=NOCC1OCCO1)c1ccc(Cl)cc1,outcome,[1],inactive
same,outcome,[2],inactive
same,outcome,[8],inactive
same,outcome,[4],inactive
same,outcome,[5],inactive
same,outcome,[7],inactive
OCCN(CCO)c1ccccc1,outcome,[1],inactive
same,outcome,[2],inactive
same,outcome,[8],inactive
same,outcome,[6],inactive
same,outcome,[7],inactive
NC(=O)N=NC(N)=O,outcome,[1],inactive
same,outcome,[2],inactive
same,outcome,[3],inactive
same,outcome,[5],inactive
same,outcome,[6],inactive
same,outcome,[7],inactive
CCOC(=O)CC(C(C)=O)C(C)=O,outcome,[1],inactive
same,outcome,[2],inactive
same,outcome,[8],inactive
same,outcome,[4],inactive
same,outcome,[6],inactive
CCCCOCCOC(=O)COc1nc(Cl)c(Cl)cc1Cl,outcome,[1],inactive
same,outcome,[3],inactive
same,outcome,[8],inactive
same,outcome,[4],inactive
same,outcome,[5],inactive
same,outcome,[6],inactive
same,outcome,[7],inactive
C=C(C)[C@H]1CC=C(C)CC1,outcome,[1],inactive
same,outcome,[2],inactive
same,outcome,[6],inactive
